The list is not random: actives were taken first. Their share in the collection is about 3.9%.
PLCb3 inh: PLC-beta3 (human) inhibition, primary screen | inhibition, % at 12.2 µM | actives 0.18% (n = 370,000) | Q01970 | Purified PLC-beta3, fluorogenic substrate, fluorescence | AID 720704; in the data active = inhibition above about 11%;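 also: 0% = median of compound wells on plate and 100% = full blocker control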
HIF act: HIF pathway transcriptional activation | actives 0.32% (n = 300,000) | activation, % at 7.5 µM (by protocol) | AID 1910 | U2OS HRE-luciferase reporter, luminescence; normalized: DMSO 0%, desferrioxamine 100%;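 active = mean activation of at least 10% of the iron chelator positive control signal, with at least half of replicates also reaching 10%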
PLCg1 inh: PLC-gamma1 (human) inhibition, primary screen; P19174; purified PLC-gamma1, fluorogenic substrate, fluorescence; inhibition, % at 12.2 µM; actives 0.84% (n = 370,000); AID 720700; in the data active = inhibition above about 9.5%
sPLA2-III inh: Inhibits HGIII-sPLA2 liposome hydrolysis, primary screen; Q9NZ20; QFRET BODIPY PC-A2 liposome hydrolysis, fluorescence; inhibition, % at 12.2 µM; actives 0.56% (n = 370,000);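 active = inhibition above mean plus 3 SD of compounds lying within the high and low control bounds, cut at about 19% in these data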;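 also: 0% = median of test compound wells and 100% = no enzyme DMSO wells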
Target sequence (Q9NZ20 whole entry, looked up): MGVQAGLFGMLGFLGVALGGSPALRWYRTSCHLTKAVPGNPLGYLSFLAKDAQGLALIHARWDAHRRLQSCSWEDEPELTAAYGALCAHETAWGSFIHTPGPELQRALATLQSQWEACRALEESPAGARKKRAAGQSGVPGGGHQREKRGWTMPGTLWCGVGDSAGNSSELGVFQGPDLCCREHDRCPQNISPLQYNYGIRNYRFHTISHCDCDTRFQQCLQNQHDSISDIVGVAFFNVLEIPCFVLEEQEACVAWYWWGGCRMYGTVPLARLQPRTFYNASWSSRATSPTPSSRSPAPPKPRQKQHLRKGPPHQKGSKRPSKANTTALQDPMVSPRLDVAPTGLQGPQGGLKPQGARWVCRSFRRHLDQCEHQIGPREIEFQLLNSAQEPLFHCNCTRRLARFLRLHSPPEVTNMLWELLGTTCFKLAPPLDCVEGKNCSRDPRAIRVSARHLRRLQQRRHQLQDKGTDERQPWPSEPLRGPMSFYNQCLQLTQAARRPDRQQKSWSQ
AHR act: activates the human aryl hydrocarbon receptor. activation, % at 5 µM. P35869. actives 2.5% (n = 320,000). AHR-responsive luciferase reporter cells, luminescence; in the data active = activation above about 47%;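 also: 0% = vehicle wells and 100% = reference agonist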
CR mimetic SO: yeast age-related superoxide inhibition as caloric restriction mimetic | superoxide response (% of plate mean), % at 10 µM | actives 0.18% (n = 330,000) | AID 2690 | S. cerevisiae aged cells, superoxide DHE fluorescence; stronger effect = lower value;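 active = superoxide response under a set limit, about three screen SD below normal, cut at about 65% in these data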;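 also: yeast aged for seven days with compound at 30 °C before DHE staining; 100% = average MFI of all compound-treated wells on the plate with controls excluded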
AHR act confirm: human AHR activation, confirmation; shares compounds with AHR act; human cells, AHR-responsive luciferase reporter, luminescence; activation, % at 9 µM; actives 87% (n = 2,300); in the data active = activation above about 49%;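 also: HepG2 hepatoma cells carrying a DRE-driven firefly luciferase reporter; 0% = vehicle wells and 100% = reference agonist wells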
PXR act counter: counter-screen for AHR activators: human PXR activators; cell-based PXR reporter, luciferase luminescence; AID 434939; activation, % at 11.6 µM; actives 88% (n = 2,300); shares compounds with AHR act; in the data active = activation above about 11%;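 also: human hepatoma DPX-2 cells expressing full-length human PXR; 0% = DMSO and 100% = reference agonist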
* hit, by the source's call; i = inactive; · = no result given.

SMILES | PLCb3 inh | HIF act | PLCg1 inh | sPLA2-III inh | AHR act | CR mimetic SO | AHR act confirm | PXR act counter
O=C(OCc1cc(=O)n2ccsc2n1)c1ccccc1NCCO | -97 | · | -65 | 15 | 79* | 95 | 79* | 5
CCN(CC)CCNc1nc2cc(OC)c(OC)cc2c2nc(-c3ccccc3)nn12 | -296 | 2 | -256 | -12 | 90* | 103 | 17 | 5
C=CCN1[C@H](CC(C)C)COc2cc(F)ccc2S1(=O)=O | -3 | · | 4 | 11 | · | · | · | ·
COc1cc2[nH]c(-c3cccc(F)c3)cc(=O)c2cc1OC | -102 | 1 | -65 | 10 | 91* | 102 | 54* | ·
O=C(Nc1ccc2c(c1)OCO2)c1cc(-c2ccncc2)nc2ccccc12 | -14 | 1 | -4 | -9 | 94* | 117 | 95* | 35*
Cc1cc(SCC(=O)c2cccs2)nc2ccccc12 | -5 | 1 | -6 | -60 | 99* | 86 | 103* | 155*
Clc1ccc(C2=Nc3cc(Cl)ccc3OC2)cc1 | 0 | 4 | 7 | 15 | 104* | 71 | 129* | 6
CC(C)(C)N1Cc2nnn(Cc3ccccc3)c2-c2cc(F)ccc2S1(=O)=O | 4 | · | 1 | -1 | · | · | · | ·
O=C1C(Cl)=C(NCCc2ccccc2)C(=O)c2ccccc21 | 3 | · | 0 | 15 | · | · | · | ·
CCCCN1CN2Cc3cc(F)ccc3C2CS1(=O)=O (stereo not given) | -1 | · | -2 | 2 | · | · | · | ·
Cc1cccc(NC(=O)OC2CC3CC2[C@H]2CCCCN2C3)c1 (stereo not given in full) | -2 | · | -4 | 0 | · | · | · | ·
COC(=O)c1ccc(-c2noc(CN(Cc3nccn3C)C(C)C)n2)cc1 | -4 | 0 | -1 | 1 | 1 | 108 | · | ·
O=C(Cc1c[nH]c2ccccc12)Nc1ccc(Nc2cccnc2)c(-c2ccc(OC(F)(F)F)cc2)c1 | -14 | · | -11 | -31 | · | · | · | ·
Cc1ccc(NC(=S)Nc2cc(-c3ccccc3)[nH]n2)cc1Cl | 3 | · | 2 | -4 | 94* | 85 | 103* | 37*
O=C(Nc1ccccc1)c1cnc(-c2ccccc2)nc1-c1ccccc1 | 5 | -1 | 2 | -6 | 90* | 101 | 93* | 47*
COCCNC(=S)Nc1cccc2cnccc12 | -8 | 0 | 0 | 4 | 1 | 91 | · | ·
Nc1c(Br)cc2oc(-c3ccccc3)nc2c1Br | -26 | 2 | -23 | -1 | 84* | 101 | 134* | 13*
C#CCOCCOCCOCCNc1nc(N2CCOCC2)nc(N2CCN(C(=O)[C@H](CCC(=O)O)n3cc(C(N)CC(C)C)nn3)CC2)n1 (stereo not given in full) | -2 | · | 5 | 17 | · | · | · | ·
Cc1c(-c2ccn[nH]2)cc(NC(=O)c2ccc(Cl)cc2)c(=O)n1N | -17 | 0 | -13 | -1 | 86* | 99 | 105* | ·
Cc1cccc(C)c1NC(=O)C(c1ccncc1)n1c(=O)c(-c2ccccc2)nc2ccccc21 (stereo not given) | -168 | · | -125 | -6 | · | · | · | ·
CCOc1ccccc1NC(=O)c1ccc2nccnc2c1 | -2 | 0 | 1 | 3 | 83* | 99 | 109* | ·
O=C(/C=C\c1ccccc1[N+](=O)[O-])Nc1ccccc1 | -5 | 5 | 4 | 4 | 40 | 105 | · | ·
S=C(Nc1ccc(Cl)cc1)c1nc2ccccc2s1 | -1 | 4 | 3 | 0 | 130* | 75 | 112* | 13*
CC(=O)Nc1c(C(=O)c2ccc(F)cc2)oc2ccccc12 | -7 | 0 | 2 | 5 | 155* | 114 | 126* | 39*
COc1ccccc1C(=O)Nc1ccc2c(C)cc(=O)oc2c1 | -8 | -26 | -3 | 5 | 98* | 93 | 98* | 41*
CCOC(=O)C1CCCN(Cc2ccc(OC)c(OCc3ccccc3)c2)C1 (stereo not given) | -4 | 1 | 4 | -2 | 0 | 104 | · | ·
CCOC(=O)[C@H]1[C@H]2COc3ccc(Cl)cc3[C@@H]2N2C(=O)CN(C)C(=O)[C@@]12C | -2 | · | 4 | 3 | 1 | 74 | · | ·
Cc1ccsc1C(=O)Nc1ccc(O)c(-c2nc3ccccc3s2)c1 | i | 0 | -381 | -9 | 46 | 104 | · | ·
